High-throughput results from PubChem BioAssay.
TRHR PAM: allosteric enhancers of human TRH receptor; hit rate 0.66% among 360,000; P34981; TRHR cells, fluo-8 calcium fluorescence, EC20 TRH enhancement; AID 493056; enhancement, % at 2 µM; in the data active = enhancement above about 30%
Target sequence (P34981 whole entry, looked up): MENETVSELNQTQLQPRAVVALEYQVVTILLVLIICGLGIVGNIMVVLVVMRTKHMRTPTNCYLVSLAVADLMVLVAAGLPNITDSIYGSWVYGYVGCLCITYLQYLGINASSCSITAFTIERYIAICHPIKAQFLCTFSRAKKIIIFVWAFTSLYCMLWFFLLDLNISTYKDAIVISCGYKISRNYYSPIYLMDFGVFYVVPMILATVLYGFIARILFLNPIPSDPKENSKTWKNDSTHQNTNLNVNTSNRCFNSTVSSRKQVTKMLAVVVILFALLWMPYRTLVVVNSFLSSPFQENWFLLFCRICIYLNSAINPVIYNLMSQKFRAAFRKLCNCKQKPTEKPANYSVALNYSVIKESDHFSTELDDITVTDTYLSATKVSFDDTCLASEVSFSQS
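TRHR-expressing cells loaded with fluo-8 calcium dye were read kinetically (ex 480/em 530) during compound addition, then stimulated with an EC20 of TRH (10 nM final). Enhancement of the Gq-mediated intracellular calcium response was scored.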
D1 potentiator: human D1 dopamine receptor positive modulation; potentiation, % at 10 µM; hit rate 0.036% among 360,000; HEK293 TREx D1 cells, calcium flux, dopamine EC20 potentiation; in the data active = potentiation above about 30%
D1 antag: blocks dopamine activation of the human D1 receptor | P21728 | HEK293 TREx D1 cells, calcium flux, dopamine EC80; hits give low values | activity change, negative = inhibition, % at 10 µM | hit rate 3.2% among 360,000 | AID 504652; in the data active = activity change below about -30%
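Tetracycline-induced HEK293 Trex D1 cells, force-coupled to calcium, dye-loaded; compounds added and read 180 s, then EC80 dopamine added and calcium flux tracked kinetically another 180 s.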
D1 ag: activates the human D1 dopamine receptor; P21728; HEK293 T-REx D1 cells, calcium flux, agonist mode; activation, % at 2 µM; hit rate 1% among 360,000
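Agonism was scored from calcium flux recorded over 180 s (1 read/s) after pintool compound addition, following a 10-cycle baseline. Cells were inducible force-coupled HEK293 TREx D1, plated overnight at 30 C and loaded with no-wash calcium dye.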
TRHR ag: activates the human TRH receptor; P34981; activation, % at 2 µM; TRHR cells, calcium flux fluo-8, FDSS agonist mode; hit rate 0.18% among 360,000
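Agonist-mode FDSS calcium read (Ex 480/Em 530, 1 s cycles) in 1536-well TRHR cells with fluo-8 dye, after 10-cycle baseline and 23 nL compound addition; TRH at EC20 (10 nM final) added afterwards for the enhancer phase.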
A number is an active result; - = inactive; . = no result given. Most compounds without a hit are left out; they make up all but 4.7% or so of the library. Cut-off read from the data, not from the text of the source, unless noted: active = activation above about 30%; inactive = the rest.

SMILES | TRHR PAM | D1 potentiator | D1 antag | D1 ag | TRHR ag
CCCCn1c(=O)c2oc3ccccc3c2n(Cc2ccccc2C)c1=O | - | - | - | - | -
CCOC(=O)N1CCN(C(=O)CN(Cc2ccccc2)S(C)(=O)=O)CC1 | - | - | - | - | -
O=C(Nc1ccc2c(c1)OCO2)Nc1cnccn1 | - | - | - | - | -
COc1ccccc1OCCNC(=O)CCNC(=O)c1ccccc1OC | - | - | - | - | -
Cc1cccc(N(CC(=O)N/N=C/c2cc([N+](=O)[O-])ccc2Cl)S(C)(=O)=O)c1C | - | - | -45.4 | - | -
Cc1cccc(-n2nnnc2SCc2csc(-c3ccccc3)n2)c1 | - | - | - | 42 | -
O=C(NCc1cccnc1)Nc1cccc(Cl)c1Cl | - | - | -30 | - | -
O=C(NCc1cccs1)C1CCC(CNS(=O)(=O)c2ccccc2)CC1 (stereo unspecified) | - | - | -33 | - | -
COCc1c(C(=O)N2CCc3ccccc32)oc2ccccc12 | - | - | - | - | -
COc1ccccc1NC(=O)/C(=C\c1cccnc1)NC(=O)c1ccccc1 | - | - | - | - | -
O=S(=O)(Cc1cc(-c2ccccc2Cl)no1)c1ccccc1 | - | - | - | 37.2 | -
Cc1csc(NC(=O)CSc2ncnc3ccccc23)n1 | - | - | - | - | -
Cc1cccc(N(CC(=O)NCc2ccc(F)cc2)C(=O)c2ccco2)c1 | - | - | - | - | -
Cc1c(NC(=O)/C(C#N)=C/c2ccc(-c3ccc(Cl)c(Cl)c3)o2)c(=O)n(-c2ccccc2)n1C | - | - | - | - | -
C/C=C\C=C/C(=O)Nc1cccc(C2=NOC3(C2)C[C@@H](C(N)=O)N(C(=O)c2ccc(Cl)cc2)C3)c1 (stereo partly specified) | - | - | -30 | - | -
Clc1ccc(CN2CCC(CNc3ncnc4onc(-c5ccc(Cl)cc5)c34)CC2)cc1 | - | - | - | - | -
COc1ccccc1N1CCN(C(=O)Nc2ccc(F)c(Cl)c2)CC1 | - | - | -56.8 | - | -
CCc1ccc(NC(=O)Cn2cnc3sc(C)c(S(=O)(=O)N4CCC(C)CC4)c3c2=O)cc1 | - | - | - | - | -
N#Cc1ccc(OCC(=O)NCC2COc3ccccc3O2)cc1 (stereo unspecified) | - | - | - | - | -
Nc1cccc2c1C(=O)N(C(=O)/C=C/c1cccc(F)c1)C2=O | 31 | - | - | - | -
Cc1ccccc1N1CCN(CCCCN2C(=O)C3CCCN3C2=O)CC1 (stereo unspecified) | - | - | -57.3 | - | -
O=C(C1=C[C@@H]2[C@H]3C(=O)N(c4ccccc4)C(=O)[C@H]3[C@@H](C(=O)c3ccc(Cl)cc3)N2C=C1)c1ccccc1 | - | - | - | - | -
O=C(N=C1SCC(=O)N1c1ccccc1Cl)c1ccco1 | - | - | -33 | - | -
CC(NC(=O)CCSCCC(=O)NC(C)c1ccccc1)c1ccccc1 (stereo unspecified) | - | - | -45.1 | - | -
CCOc1ccc(/C=C2\SC(=S)N(CCC(=O)N(CCO)c3ccccc3)C2=O)cc1 | - | - | -30.8 | - | -
SMILES | TRHR PAM | D1 potentiator | D1 antag | D1 ag | TRHR ag
CC1CCC(NC(=O)CSc2nnnn2C)CC1 (stereo unspecified) | - | - | - | - | -
CCCNc1ncnc2c1c(-c1ccccc1)cn2-c1ccccc1 | - | - | - | - | -
Nc1nonc1-n1nnc(C(=O)N/N=C/c2ccc(Br)cc2)c1-c1ccc2c(c1)OCO2 | - | - | - | 47 | -
O=C(COc1ccc(Cl)cc1Cl)NC(=S)Nc1ccc(CN2CCOCC2)cc1 | - | - | -40 | - | -
CCN(CCCNC(=O)c1cc2c(=O)n(C)c3ccccc3c2s1)c1ccccc1 | - | - | - | - | -
Cc1ccc(SCC(=O)OCC(=O)NC(C)c2ccc(F)cc2)cc1 (stereo unspecified) | - | - | - | - | -
COc1cc(/C=C/C(=O)c2ccc(F)cc2)cc(OC)c1OC | - | - | - | - | -
CC(C)n1c(NCc2ccc(Cl)cc2)nc2ccccc21 | 40 | - | - | - | -
Cn1ncc(Cl)c1C(=O)NCC1CCCO1 (stereo unspecified) | - | - | - | - | -
Cc1cc(=O)oc2cc(OC(C)C(=O)Nc3nccs3)ccc12 (stereo unspecified) | - | - | -37 | - | -
Cc1cc(OCc2cc(C(=O)NCCN3CCCCC3CO)no2)cc(C)c1Cl (stereo unspecified) | - | - | -44 | 35 | -
CCOc1ccc(-c2c(C(=O)N/N=C(\C)c3cccs3)nnn2-c2nonc2N)cc1 | - | - | - | 44 | -
O=C(O)COc1ccc(-c2nnn(CC(=O)O)n2)cc1 | - | - | -36 | - | -
CCOc1ccc(NC(=O)CSc2nc(=O)[nH]c3c2CCC3)cc1 | - | - | . | - | -
CCn1ncc(C2=NOC(C(=O)NCc3ccccc3)C2)c1C (stereo unspecified) | - | - | - | - | -
Cn1nnnc1SCC(=O)N1CCN(C(=O)c2ccco2)CC1 | - | - | -38.1 | - | -
COCCCNC(=O)c1ccc2c(c1)N(Cc1ccccc1)C(=O)c1ccccc1S2 | - | - | - | - | -
Cc1cc(C)cc(OCCNC(=O)CCc2ccccc2)c1 | - | - | - | - | -
COc1ccc(NC2CCCN(C(=O)CCN3Cc4ccccc4C3=O)C2)cc1 (stereo unspecified) | - | - | -94 | - | -
CN(C)c1ccc(/C=C2/NC(=O)NC2=O)cc1 | - | - | - | - | -
Cc1cccc(C)c1NC(=O)CN(C1CCCCC1)S(C)(=O)=O | - | - | - | - | -
COc1ccc(NCc2cc3cc4c(cc3n(CC(=O)Nc3ccc(F)cc3F)c2=O)OCO4)cc1 | 35.2 | - | - | 66.0 | -
Cc1ccc(S(=O)(=O)c2nnn3c2nc(NC2CCCCCC2)c2sccc23)cc1C | - | - | - | - | -
Cn1c(=O)c2cc(C(=O)NCCCN3CCN(c4cccc(Cl)c4)CC3)sc2c2ccccc21 | - | - | -45 | - | -
CCc1ccc(Nc2nc3ccccc3c3nnc(C)n23)cc1 | - | - | - | - | -
SMILES | TRHR PAM | D1 potentiator | D1 antag | D1 ag | TRHR ag
COC(=O)c1ccc(S(=O)(=O)N2CCCCC2)o1 | 35.9 | - | - | - | -
CC1(C)CC(=O)c2c(O)cc(OCC(=O)N3CCN(c4ccccc4)CC3)cc2O1 | - | - | - | - | -
Clc1ccc(Cc2nc(-c3ccncc3)no2)cc1 | - | - | -36 | - | -
COc1cc(N)c(Cl)cc1NC(=O)c1ccccc1 | - | - | -55 | - | -
Cc1ccc(CCC(=O)Nc2ccc(C)c(C)c2)o1 | - | - | - | - | -
CCCn1c(=O)c2sccc2n2c(CCCC(=O)Nc3ccccc3F)nnc12 | - | - | - | - | -
CCOC(=O)C(Cc1ccccc1)NC(=O)CCc1nnc2ccc(N3CCCCC3)nn12 (stereo unspecified) | - | - | -33 | - | -
COc1ccc(NCc2cc3cc4c(cc3n(CC(=O)Nc3cccc(F)c3)c2=O)OCO4)cc1 | - | - | - | 152.9 | -
